Laboratory results taken from PubChem BioAssay (Tox21).
Records with an inconclusive call do not appear. Active and inactive are the calls of the source. Unless noted, calls follow the shape of the dose curve; as a rule, active = well fitted curve in the direction sought with a large enough effect in the repeat runs; inconclusive = weak or mixed curves; inactive = no such curve, though single readings can be large; an effect the other way counts as inactive or inconclusive.

Key:
[1] = qHTS assay to identify aromatase inhibitors - cell viability counter screen (AID 743084);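 also: cells stimulated with testosterone during compound exposure; nearly all actives have a fitted effect of over 55% in size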
[2] = target: Aryl hydrocarbon receptor (Homo sapiens) (UniProt P35869); assay: qHTS assay to identify small molecule that activate the aryl hydrocarbon receptor (AhR) signaling pathway (AID 743085); also: nearly all actives have a fitted effect of over 15% in size; also: potency is read from the fitted curve at half-maximal effect;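 as to activation: HG2L7.5c1 human HepG2 liver cells with stably integrated DRE-driven firefly reporter; series mostly up to about 70 µM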
Sequence of Aryl hydrocarbon receptor (Homo sapiens) (P35869 whole entry, looked up): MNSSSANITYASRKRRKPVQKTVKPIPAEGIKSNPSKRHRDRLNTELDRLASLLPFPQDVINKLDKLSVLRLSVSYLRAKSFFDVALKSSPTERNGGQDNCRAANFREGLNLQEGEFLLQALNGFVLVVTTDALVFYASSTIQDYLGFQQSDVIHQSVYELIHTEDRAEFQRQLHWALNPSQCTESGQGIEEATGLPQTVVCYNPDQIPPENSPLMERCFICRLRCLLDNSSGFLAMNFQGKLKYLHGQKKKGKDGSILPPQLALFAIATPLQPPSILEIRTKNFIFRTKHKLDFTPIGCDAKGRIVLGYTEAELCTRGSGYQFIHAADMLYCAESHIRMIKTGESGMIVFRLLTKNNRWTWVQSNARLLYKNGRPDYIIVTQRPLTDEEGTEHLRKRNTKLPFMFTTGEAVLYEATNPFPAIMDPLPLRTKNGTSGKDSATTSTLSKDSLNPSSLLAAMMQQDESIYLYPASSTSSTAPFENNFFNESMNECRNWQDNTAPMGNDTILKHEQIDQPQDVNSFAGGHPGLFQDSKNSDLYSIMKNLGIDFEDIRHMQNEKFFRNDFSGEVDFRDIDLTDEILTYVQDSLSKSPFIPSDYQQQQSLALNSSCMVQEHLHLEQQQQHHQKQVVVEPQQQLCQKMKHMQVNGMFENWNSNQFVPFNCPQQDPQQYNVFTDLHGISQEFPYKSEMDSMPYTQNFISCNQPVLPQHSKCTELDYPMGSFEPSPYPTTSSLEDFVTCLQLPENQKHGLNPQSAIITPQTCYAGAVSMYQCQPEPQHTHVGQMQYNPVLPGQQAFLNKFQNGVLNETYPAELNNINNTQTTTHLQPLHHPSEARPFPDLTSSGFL
How it was run: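 Luminescence read-out: ONE-Glo reagent, 30 min at room temperature, in HG2L7.5c1 HepG2 reporter cells treated 24 h at 37C. Viability was measured beforehand by CellTiter-Fluor fluorescence after 30 min at 37C.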

[3] = qHTS assay to identify small molecule that activate the aryl hydrocarbon receptor (AhR) signaling pathway - cell viability counter screen (AID 743086);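 also: HepG2 liver cells carrying the AhR DRE luciferase reporter; series mostly up to about 70 µM; nearly all actives have a fitted effect of over 45% in size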
How it was run: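 HepG2-AhR-luc (HG2L7.5c1) cells, 4000/well, treated 24 h at 37 C with compound; viability measured as CellTiter-Fluor fluorescence after 30 min in the same wells as the luciferase read.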

[4] = target: Peroxisome proliferator-activated receptor gamma (Homo sapiens) (UniProt P37231); assay: qHTS assay to identify small molecule agonists of the peroxisome proliferator-activated receptor gamma (PPARg) signaling pathway (AID 743094; active = well fitted activation curve with a large enough effect in the signal ratio in the repeat runs, not every such curve was filed as active; the % refers to the signal ratio)
Sequence of Peroxisome proliferator-activated receptor gamma (Homo sapiens) (P37231 whole entry, looked up): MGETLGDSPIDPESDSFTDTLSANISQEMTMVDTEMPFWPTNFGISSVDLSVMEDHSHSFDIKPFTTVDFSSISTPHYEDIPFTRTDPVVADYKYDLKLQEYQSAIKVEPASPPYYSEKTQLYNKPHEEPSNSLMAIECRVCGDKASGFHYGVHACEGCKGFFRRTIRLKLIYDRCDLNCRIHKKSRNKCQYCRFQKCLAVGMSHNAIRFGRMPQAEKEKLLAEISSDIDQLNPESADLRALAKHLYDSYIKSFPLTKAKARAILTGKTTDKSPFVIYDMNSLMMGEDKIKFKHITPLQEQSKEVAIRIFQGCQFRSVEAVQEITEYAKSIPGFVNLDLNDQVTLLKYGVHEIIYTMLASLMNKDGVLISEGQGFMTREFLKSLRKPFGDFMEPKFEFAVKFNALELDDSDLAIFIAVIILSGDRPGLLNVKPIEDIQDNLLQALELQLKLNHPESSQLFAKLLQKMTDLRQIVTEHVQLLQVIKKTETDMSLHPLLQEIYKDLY
How it was run: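 GeneBLAzer PPARg UAS-bla HEK293H cells were plated, rested 5 h, then exposed to compounds for 17 h at 37C. Beta-lactamase activity was read by LiveBLAzer B/G FRET substrate fluorescence after 1 h at room temperature.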

[5] = target: Peroxisome proliferator-activated receptor gamma (Homo sapiens) (UniProt P37231); assay: qHTS assay to identify small molecule antagonists of the peroxisome proliferator-activated receptor gamma (PPARg) signaling pathway (AID 743191; calls by dose curve; also: series mostly up to about 63 µM; nearly all actives have a fitted effect of over 30% in size)
How it was run: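 GeneBLAzer PPARg UAS-bla HEK293H cells, 5 h post-plating, exposed to compounds 17 h at 37C. LiveBLAzer B/G FRET substrate added for 1 h at room temperature; beta-lactamase reporter read by fluorescence intensity.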

[6] = qHTS assay to identify small molecule antagonists of the peroxisome proliferator-activated receptor gamma (PPARg) signaling pathway - cell viability counter screen (AID 743194); also: nearly all actives have a fitted effect of over 55% in size
How it was run: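 Cytotoxicity counter screen in PPARg-bla HEK293H cells, same wells as reporter assay. Compounds plus 50 nM rosiglitazone (final) for 17 h at 37 C, then viability read by CellTiter-Glo luminescence.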

[7] = qHTS assay for small molecule agonists of the antioxidant response element (ARE) signaling pathway (AID 743202; active = well fitted activation curve with a large enough effect in the signal ratio in the repeat runs, not every such curve was filed as active; the % refers to the signal ratio)
How it was run: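 Agonist mode reporter screen: HepG2 cells with ARE-controlled beta-lactamase are incubated with test compounds for 16 h at 37 C, and beta-lactamase activity is measured as fluorescence of cleaved B/G FRET substrate.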

[8] = qHTS assay for small molecule agonists of the antioxidant response element (ARE) signaling pathway - cell viability counter screen (AID 743203; calls by dose curve; also: nearly all actives have a fitted effect of over 55% in size)
How it was run: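 ARE-bla HepG2 cells were plated, rested 5 h at 37C/5% CO2, then exposed to compounds in DMSO for 16 h. Viability was read as CellTiter-Glo luminescence after 30 min at room temperature, in the same wells as the ARE screen.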

[9] = qHTS assay for small molecule activators of the heat shock response signaling pathway - cell viability counter screen (AID 743209); also: nearly all actives have a fitted effect of over 50% in size
How it was run: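 HSE-bla HeLa cells plated overnight, then exposed to Tox21 compounds (23 nL in DMSO) for 5 h at 37 C. After the bla reporter read, CellTiter-Glo was added in the same wells and luminescence read after 30 min at room temperature.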

[10] = qHTS assay for small molecule activators of the heat shock response signaling pathway (AID 743210; active = well fitted activation curve with a large enough effect in the signal ratio in the repeat runs, with a control signal flat, not every such curve was filed as active; the % refers to the signal ratio;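 also: HeLa cells with beta-lactamase reporter driven by heat shock elements; series mostly up to about 63 µM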)
How it was run: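 Quantitative high-throughput format using an engineered HeLa line in which heat shock response elements drive beta-lactamase; after 5 h with compound, cells received a B/G FRET substrate and fluorescence was read.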

[11] = qHTS assay to identify small molecule agonists of the peroxisome proliferator-activated receptor delta (PPARd) signaling pathway - cell viability counter screen (AID 743211); also: nearly all actives have a fitted effect of over 55% in size
How it was run: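 Read-out: CellTiter-Glo luminescence, 30 min RT, measured in the same wells as the beta-lactamase reporter. Cells: GeneBLAzer PPAR delta UAS-bla HEK293H, 3000 cells/well, compound exposure 17 h at 37C.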

[12] = qHTS assay to identify small molecule agonists of the farnesoid-X-receptor (FXR) signaling pathway - cell viability counter screen (AID 743218); also: nearly all actives have a fitted effect of over 45% in size
How it was run: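 FXR-UAS-bla HEK 293T cells exposed to compounds for 16 h at 37C. Cytotoxicity read in the same wells by CellTiter-Glo luminescence after 30 min at room temperature, following the beta-lactamase FRET read.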

[13] = qHTS assay to identify small molecule antagonists of the farnesoid-X-receptor (FXR) signaling pathway - cell viability counter screen (AID 743221; active = well fitted cell-killing curve with a large enough effect in the repeat runs, not every such curve was filed as active; also: nearly all actives have a fitted effect of over 50% in size)
How it was run: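 HEK 293T FXR-bla cells, 5 h pre-incubation; compound + CDCA 50 uM final, 16 h, 37 C; beta-lactamase FRET read first, then CellTiter-Glo luminescence, 30 min RT.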

[14] = target: Vitamin D3 receptor (Homo sapiens) (UniProt P11473); assay: qHTS assay to identify small molecule agonists of the vitamin D receptor (VDR) signaling pathway (AID 743222; calls by dose curve)
Sequence of Vitamin D3 receptor (Homo sapiens) (P11473 whole entry, looked up): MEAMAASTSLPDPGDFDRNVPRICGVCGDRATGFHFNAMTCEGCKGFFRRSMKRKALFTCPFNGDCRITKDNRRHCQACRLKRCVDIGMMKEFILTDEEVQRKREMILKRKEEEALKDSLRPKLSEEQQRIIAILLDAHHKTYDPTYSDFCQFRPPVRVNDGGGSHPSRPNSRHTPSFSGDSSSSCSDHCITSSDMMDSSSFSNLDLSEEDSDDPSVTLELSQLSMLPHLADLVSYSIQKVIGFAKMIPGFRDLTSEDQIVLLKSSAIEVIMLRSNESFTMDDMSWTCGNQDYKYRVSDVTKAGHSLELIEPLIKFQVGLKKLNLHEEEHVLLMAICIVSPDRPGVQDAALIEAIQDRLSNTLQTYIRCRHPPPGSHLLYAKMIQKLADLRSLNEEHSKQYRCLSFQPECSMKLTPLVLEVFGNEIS
How it was run: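 VDR-bla cells plated 4 h at 37 C, then exposed to compounds for 16 h at 37 C. Beta-lactamase reporter activity measured by fluorescence after 2 h room-temperature loading with LiveBLAzer B/G FRET substrate.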

[15] = target: Vitamin D3 receptor (Homo sapiens) (UniProt P11473); assay: qHTS assay to identify small molecule antagonists of the vitamin D receptor (VDR) signaling pathway (AID 743223; active = well fitted inhibition curve with a large enough effect in the signal ratio in the repeat runs, not every such curve was filed as active; the % refers to the signal ratio)
How it was run: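 Beta-lactamase reporter read-out: FRET substrate fluorescence after 2 h at room temperature, following 16 h exposure of VDR-bla cells to test compound plus 3 nM (final) 1alpha,25-dihydroxyvitamin D3 agonist at 37C.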

[16] = target: Peroxisome proliferator-activated receptor delta (Homo sapiens) (UniProt Q03181); assay: qHTS assay to identify small molecule agonists of the peroxisome proliferator-activated receptor delta (PPARd) signaling pathway (AID 743212; calls by dose curve)
Sequence of Peroxisome proliferator-activated receptor delta (Homo sapiens) (Q03181 whole entry, looked up): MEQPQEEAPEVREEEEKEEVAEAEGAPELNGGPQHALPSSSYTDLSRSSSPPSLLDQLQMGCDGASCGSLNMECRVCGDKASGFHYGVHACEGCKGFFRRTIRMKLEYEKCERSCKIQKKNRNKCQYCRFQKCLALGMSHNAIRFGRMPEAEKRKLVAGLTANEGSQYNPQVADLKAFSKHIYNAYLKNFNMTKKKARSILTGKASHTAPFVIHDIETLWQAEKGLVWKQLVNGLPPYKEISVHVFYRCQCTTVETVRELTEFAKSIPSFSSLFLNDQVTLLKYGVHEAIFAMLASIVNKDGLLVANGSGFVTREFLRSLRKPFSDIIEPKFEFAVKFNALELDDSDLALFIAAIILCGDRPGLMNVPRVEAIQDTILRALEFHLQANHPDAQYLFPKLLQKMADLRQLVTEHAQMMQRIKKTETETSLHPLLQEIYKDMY
How it was run: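 Quantitative high-throughput agonist screen in a HEK293H beta-lactamase reporter line under UAS control. Compounds in DMSO, at 37 C. Fluorescence read after 2 h with FRET substrate at room temperature.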

[17] = qHTS assay to identify small molecule antagonists of the peroxisome proliferator-activated receptor delta (PPARd) signaling pathway - cell viability counter screen (AID 743213); also: nearly all actives have a fitted effect of over 50% in size
How it was run: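 Same-well viability: cells pre-incubated 5 h, dosed with compound plus 300 nM L165041, kept 17 h at 37 C, FRET substrate 2 h RT, then CellTiter-Glo 30 min RT and luminescence.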

[18] = target: Peroxisome proliferator-activated receptor delta (Homo sapiens) (UniProt Q03181); assay: qHTS assay to identify small molecule antagonists of the peroxisome proliferator-activated receptor delta (PPARd) signaling pathway (AID 743215; active = well fitted inhibition curve with a large enough effect in the signal ratio in the repeat runs, not every such curve was filed as active; the % refers to the signal ratio;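 also: cells stimulated with agonist L165041 at 300 nM final during compound exposure; series mostly up to about 62 µM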)
How it was run: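 PPARd-bla HEK293H cells (UAS-bla reporter) preincubated 5 h, then given compound plus 300 nM final L165041 agonist for 17 h at 37 C. Beta-lactamase activity read by LiveBLAzer B/G FRET substrate fluorescence after 2 h at room temperature.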

[19] = target: Bile acid receptor (Homo sapiens) (UniProt Q96RI1); assay: qHTS assay to identify small molecule antagonists of the farnesoid-X-receptor (FXR) signaling pathway (AID 743217; active = well fitted inhibition curve with a large enough effect in the signal ratio in the repeat runs, not every such curve was filed as active; the % refers to the signal ratio)
Sequence of Bile acid receptor (Homo sapiens) (Q96RI1 whole entry, looked up): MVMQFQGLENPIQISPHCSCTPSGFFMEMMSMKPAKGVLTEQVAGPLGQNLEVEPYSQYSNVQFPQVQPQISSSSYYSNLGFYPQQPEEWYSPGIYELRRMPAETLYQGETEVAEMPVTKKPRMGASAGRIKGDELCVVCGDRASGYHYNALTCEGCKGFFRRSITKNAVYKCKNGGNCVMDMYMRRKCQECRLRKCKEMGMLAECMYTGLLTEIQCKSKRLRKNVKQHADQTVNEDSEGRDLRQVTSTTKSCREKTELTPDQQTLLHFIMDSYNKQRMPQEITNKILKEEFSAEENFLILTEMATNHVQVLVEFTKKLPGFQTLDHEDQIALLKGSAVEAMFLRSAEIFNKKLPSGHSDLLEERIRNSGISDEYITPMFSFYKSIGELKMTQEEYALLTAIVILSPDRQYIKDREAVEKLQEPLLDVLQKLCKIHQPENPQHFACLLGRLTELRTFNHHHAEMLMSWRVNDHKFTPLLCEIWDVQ
How it was run: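 FXR-UAS-bla HEK 293T cells (beta-lactamase reporter) given compound plus chenodeoxycholic acid (50 uM final), 16 h at 37C. LiveBLAzer B/G FRET substrate added for 2 h at room temperature; fluorescence read.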

[20] = target: Bile acid receptor (Homo sapiens) (UniProt Q96RI1); assay: qHTS assay to identify small molecule agonists of the farnesoid-X-receptor (FXR) signaling pathway (AID 743220; active = well fitted activation curve with a large enough effect in the signal ratio in the repeat runs, not every such curve was filed as active; the % refers to the signal ratio)
How it was run: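 Beta-lactamase reporter under UAS control in GeneBLAzer FXR HEK 293T cells (5000/well) measured with LiveBLAzer FRET substrate after 2 h at room temperature. Compound exposure lasted 16 h at 37C.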

Measured: Potency

Cc1c(C(C)C)c(=O)n(-c2ccccc2)n1C
not listed: [16] | [17] | [18] | [19] | [20]
inactive: all other assays above

Cc1ccccc1OCC1CO1 (stereo not drawn)
not listed: [5] | [15]
inactive: all other assays above

Cc1nc(C)nc(N2C[C@@H](C)N(c3ccnc([C@@H](C)O)n3)[C@@H](C)C2)n1
not listed: [7] | [11] | [12] | [16] | [18] | [19] | [20]
inactive: all other assays above

O=C1CC[C@H](C(=O)N2CCCCC2)N1
not listed: [5] | [14] | [15] | [18] | [19] | [20]
inactive: all other assays above

CCCCCCCCOC(C)=O
not listed: [10] | [15] | [17] | [19] | [20]
inactive: all other assays above

CO[Si](CCCS)(OC)OC
not listed: [7] | [11] | [13] | [14] | [15] | [18]
inactive: all other assays above

COc1ccc(/C=N/NC(=O)c2ccncc2)cc1OC
active: [2] 2660 nM
not listed: [10] | [14] | [15] | [17] | [19] | [20]
inactive: all other assays above

C=COCCOCCOC=C
not listed: [7] | [12] | [15]
inactive: all other assays above

CC(C)(C)c1ccc(C=O)cc1
not listed: [5] | [12] | [19] | [20]
inactive: all other assays above

CCOC(=O)CC(CC(=O)OCC)(OC(C)=O)C(=O)OCC
not listed: [6] | [12] | [16] | [18] | [19] | [20]
inactive: all other assays above

BrC/C=C/CBr
not listed: [7] | [11] | [14] | [15] | [16] | [19]
inactive: all other assays above

CN(C1CCCCC1)S(=O)(=O)c1ccccc1N
not listed: [7] | [19]
inactive: all other assays above

CC(=O)c1ccc2c(c1)CCCC2
not listed: [5] | [15] | [19] | [20]
inactive: all other assays above

CCN(CCC#N)c1ccccc1
not listed: [7] | [12] | [15] | [16] | [19] | [20]
inactive: all other assays above

NCCc1ccn[nH]1
not listed: [7] | [12] | [14] | [15] | [19] | [20]
inactive: all other assays above

CCCCCCCCCCCCCCCC(=O)NCCO
not listed: [7] | [11] | [12] | [18] | [19]
inactive: all other assays above

CCOC(=O)C(C)(C)C
not listed: [5] | [20]
inactive: all other assays above

O=C(O)C(=O)Nc1cccc(-c2nn[nH]n2)c1
not listed: [5]
inactive: all other assays above
